# Test results taken from publication PMC7862700, “An all-to-all approach to the identification of sequence-specific readers for epigenetic DNA modifications on cytosine”.
# Columns and labels:
# Test in all cases: DAPPL (digital affinity profiling via proximity ligation, sequencing); 10 mM Tris-HCl pH 7.5, 50 mM NaCl, 1 mM DTT, 4% glycerol, room temperature, 30 min; GST-TFs on glutathione beads, 16-mer random dsDNA library, 0.1% formaldehyde crosslink after washing; high values mean tight binding
# FEV = target: T1, FEV (Homo sapiens, UniProt Q99581 1-238); settings: protein: recombinant; tags: N-terminal GST; dsDNA, one strand shown
# T1 sequence: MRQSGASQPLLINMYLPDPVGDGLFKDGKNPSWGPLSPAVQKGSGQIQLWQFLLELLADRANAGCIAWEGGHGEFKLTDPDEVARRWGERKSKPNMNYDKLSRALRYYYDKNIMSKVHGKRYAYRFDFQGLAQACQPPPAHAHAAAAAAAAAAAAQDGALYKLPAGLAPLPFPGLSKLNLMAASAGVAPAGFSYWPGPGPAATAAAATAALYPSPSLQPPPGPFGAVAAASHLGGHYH
# How it was run: (§1)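 GST fusions of human transcription factors were expressed in yeast and captured with glutathione beads. Once given DNA barcodes and pooled alongside a tag-only sample, they were incubated for 30 min at room temperature with 200 nmole of a random double-stranded 16-mer DNA library in Tris/NaCl/DTT/glycerol buffer, then washed, crosslinked (0.1% formaldehyde), proximity-ligated, PCR-amplified and sequenced on an Illumina NextSeq500. The binding signal of each hexamer is its read frequency for a factor divided by its frequency for the tag-only sample.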
# ETV5 = ETV5 (Homo sapiens, UniProt P41161 1-510); settings: protein: recombinant; tags: N-terminal GST; dsDNA, one strand shown
# Sequence of ETV5 (P41161 whole entry): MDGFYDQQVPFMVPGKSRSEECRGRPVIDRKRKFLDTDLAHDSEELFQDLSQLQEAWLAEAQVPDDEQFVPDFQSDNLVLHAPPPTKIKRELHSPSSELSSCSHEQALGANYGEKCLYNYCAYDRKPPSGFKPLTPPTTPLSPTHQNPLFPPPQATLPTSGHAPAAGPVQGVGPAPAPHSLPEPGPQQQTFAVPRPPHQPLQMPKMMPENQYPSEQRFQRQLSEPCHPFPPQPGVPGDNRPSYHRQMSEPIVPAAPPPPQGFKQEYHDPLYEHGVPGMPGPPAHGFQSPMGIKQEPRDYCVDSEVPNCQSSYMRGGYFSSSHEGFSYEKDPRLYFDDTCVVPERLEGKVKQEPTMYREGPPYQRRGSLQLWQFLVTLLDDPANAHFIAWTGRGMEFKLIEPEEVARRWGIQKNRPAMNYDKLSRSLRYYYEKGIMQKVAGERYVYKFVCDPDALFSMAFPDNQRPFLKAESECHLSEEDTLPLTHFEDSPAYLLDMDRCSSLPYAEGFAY
# How it was run: as §1
# HSF1 = HSF1 (Homo sapiens, UniProt Q00613 1-529); settings: protein: recombinant; tags: N-terminal GST; chain copies: 3; dsDNA, one strand shown
# Sequence of HSF1 (Q00613 whole entry): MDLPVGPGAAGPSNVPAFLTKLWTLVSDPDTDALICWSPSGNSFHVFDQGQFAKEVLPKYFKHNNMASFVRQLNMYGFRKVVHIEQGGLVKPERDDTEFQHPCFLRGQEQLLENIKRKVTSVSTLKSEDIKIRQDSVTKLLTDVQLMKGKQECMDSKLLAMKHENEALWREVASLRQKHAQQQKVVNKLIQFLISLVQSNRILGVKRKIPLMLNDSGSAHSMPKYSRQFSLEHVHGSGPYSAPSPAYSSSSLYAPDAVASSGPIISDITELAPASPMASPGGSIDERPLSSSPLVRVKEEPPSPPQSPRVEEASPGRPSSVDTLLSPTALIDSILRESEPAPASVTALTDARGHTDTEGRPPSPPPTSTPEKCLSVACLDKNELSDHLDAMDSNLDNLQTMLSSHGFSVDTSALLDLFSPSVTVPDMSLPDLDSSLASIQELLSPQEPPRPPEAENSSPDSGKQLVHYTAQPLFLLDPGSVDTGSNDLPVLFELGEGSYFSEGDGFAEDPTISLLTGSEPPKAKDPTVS
# How it was run: as §1
# SPIC = target: T2, SPIC (Homo sapiens, UniProt Q8N5J4 1-248); settings: protein: recombinant; tags: N-terminal GST; dsDNA, one strand shown
# T2 sequence: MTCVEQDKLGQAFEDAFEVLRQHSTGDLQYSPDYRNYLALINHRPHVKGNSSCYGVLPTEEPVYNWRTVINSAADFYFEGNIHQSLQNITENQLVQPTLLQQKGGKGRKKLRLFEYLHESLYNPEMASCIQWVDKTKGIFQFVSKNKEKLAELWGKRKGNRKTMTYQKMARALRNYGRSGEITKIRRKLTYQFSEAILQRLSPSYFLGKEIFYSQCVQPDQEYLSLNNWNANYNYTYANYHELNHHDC
# How it was run: as §1
# ELF4 = ELF4 (Homo sapiens, UniProt Q99607 1-663); settings: protein: recombinant; tags: N-terminal GST; dsDNA, one strand shown
# Sequence of ELF4 (Q99607 whole entry): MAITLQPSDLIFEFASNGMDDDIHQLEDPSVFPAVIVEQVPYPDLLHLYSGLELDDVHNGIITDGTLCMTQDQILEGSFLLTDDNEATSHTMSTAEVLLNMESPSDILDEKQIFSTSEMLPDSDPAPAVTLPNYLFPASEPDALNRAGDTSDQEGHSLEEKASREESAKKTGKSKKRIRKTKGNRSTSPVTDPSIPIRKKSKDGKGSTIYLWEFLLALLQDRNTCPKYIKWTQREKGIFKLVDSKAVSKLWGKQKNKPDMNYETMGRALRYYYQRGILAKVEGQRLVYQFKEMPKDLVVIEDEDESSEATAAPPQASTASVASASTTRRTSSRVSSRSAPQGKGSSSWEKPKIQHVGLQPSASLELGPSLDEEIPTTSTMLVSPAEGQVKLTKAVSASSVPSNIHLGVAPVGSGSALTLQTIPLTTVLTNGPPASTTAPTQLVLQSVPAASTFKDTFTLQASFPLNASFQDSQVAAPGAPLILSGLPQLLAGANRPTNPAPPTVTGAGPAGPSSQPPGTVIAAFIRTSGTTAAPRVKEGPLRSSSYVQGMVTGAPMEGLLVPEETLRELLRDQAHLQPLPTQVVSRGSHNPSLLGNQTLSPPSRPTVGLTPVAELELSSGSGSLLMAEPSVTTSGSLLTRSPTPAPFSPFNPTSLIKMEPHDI
# How it was run: as §1
# ELK4 = target: T3, ELK4 (Homo sapiens, UniProt P28324-2 1-405); settings: protein: recombinant; tags: N-terminal GST; dsDNA, one strand shown
# T3 sequence: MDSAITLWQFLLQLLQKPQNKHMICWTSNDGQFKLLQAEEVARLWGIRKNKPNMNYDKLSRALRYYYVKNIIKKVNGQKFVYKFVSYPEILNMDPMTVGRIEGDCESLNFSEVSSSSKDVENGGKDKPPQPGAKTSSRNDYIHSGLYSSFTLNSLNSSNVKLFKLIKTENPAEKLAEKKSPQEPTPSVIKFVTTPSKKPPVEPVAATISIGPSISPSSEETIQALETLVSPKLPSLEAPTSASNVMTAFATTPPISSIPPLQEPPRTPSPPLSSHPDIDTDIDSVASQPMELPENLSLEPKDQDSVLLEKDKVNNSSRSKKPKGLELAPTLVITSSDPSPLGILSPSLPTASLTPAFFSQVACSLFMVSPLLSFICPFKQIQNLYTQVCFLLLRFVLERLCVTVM
# How it was run: as §1
# ETV2 = target: T4, ETV2 (Homo sapiens, UniProt O00321 1-342); settings: protein: recombinant; tags: N-terminal GST; dsDNA, one strand shown
# T4 sequence: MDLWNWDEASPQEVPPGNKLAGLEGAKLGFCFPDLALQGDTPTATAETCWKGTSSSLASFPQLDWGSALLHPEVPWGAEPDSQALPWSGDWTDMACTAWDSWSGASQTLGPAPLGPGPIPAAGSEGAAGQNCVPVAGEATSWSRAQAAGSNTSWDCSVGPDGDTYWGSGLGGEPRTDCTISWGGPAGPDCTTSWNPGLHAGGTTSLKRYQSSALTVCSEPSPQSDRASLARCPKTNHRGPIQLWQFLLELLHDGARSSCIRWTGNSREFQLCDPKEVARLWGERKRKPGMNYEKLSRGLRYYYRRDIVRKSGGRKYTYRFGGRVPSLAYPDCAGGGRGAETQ
# How it was run: as §1
# ELF3 = target: T5, ELF3 (Homo sapiens, UniProt P78545 1-371); settings: protein: recombinant; tags: N-terminal GST; dsDNA, one strand shown
# T5 sequence: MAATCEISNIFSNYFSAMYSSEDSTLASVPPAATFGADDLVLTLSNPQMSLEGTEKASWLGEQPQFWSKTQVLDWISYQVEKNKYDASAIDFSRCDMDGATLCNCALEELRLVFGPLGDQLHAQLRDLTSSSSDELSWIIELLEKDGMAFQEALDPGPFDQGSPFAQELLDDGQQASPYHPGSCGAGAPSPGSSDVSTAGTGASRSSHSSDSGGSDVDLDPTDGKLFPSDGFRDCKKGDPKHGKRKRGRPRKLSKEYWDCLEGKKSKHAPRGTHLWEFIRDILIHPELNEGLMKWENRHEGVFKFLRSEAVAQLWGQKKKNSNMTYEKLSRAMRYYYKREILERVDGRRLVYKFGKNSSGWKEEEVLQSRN
# How it was run: as §1
# CRX = CRX (Homo sapiens, UniProt O43186 1-299); settings: protein: recombinant; tags: N-terminal GST; dsDNA, one strand shown
# Sequence of CRX (O43186 whole entry): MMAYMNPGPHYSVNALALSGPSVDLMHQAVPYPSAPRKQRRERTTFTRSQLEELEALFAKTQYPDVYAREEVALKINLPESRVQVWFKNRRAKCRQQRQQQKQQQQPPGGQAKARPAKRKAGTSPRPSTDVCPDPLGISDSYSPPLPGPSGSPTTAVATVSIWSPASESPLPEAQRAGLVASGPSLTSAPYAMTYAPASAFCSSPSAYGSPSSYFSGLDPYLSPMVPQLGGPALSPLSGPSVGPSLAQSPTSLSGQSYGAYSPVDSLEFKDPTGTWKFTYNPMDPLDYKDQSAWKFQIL
# How it was run: as §1
# ETV1 = ETV1 (Homo sapiens, UniProt P50549 1-477); settings: protein: recombinant; tags: N-terminal GST; dsDNA, one strand shown
# Sequence of ETV1 (P50549 whole entry): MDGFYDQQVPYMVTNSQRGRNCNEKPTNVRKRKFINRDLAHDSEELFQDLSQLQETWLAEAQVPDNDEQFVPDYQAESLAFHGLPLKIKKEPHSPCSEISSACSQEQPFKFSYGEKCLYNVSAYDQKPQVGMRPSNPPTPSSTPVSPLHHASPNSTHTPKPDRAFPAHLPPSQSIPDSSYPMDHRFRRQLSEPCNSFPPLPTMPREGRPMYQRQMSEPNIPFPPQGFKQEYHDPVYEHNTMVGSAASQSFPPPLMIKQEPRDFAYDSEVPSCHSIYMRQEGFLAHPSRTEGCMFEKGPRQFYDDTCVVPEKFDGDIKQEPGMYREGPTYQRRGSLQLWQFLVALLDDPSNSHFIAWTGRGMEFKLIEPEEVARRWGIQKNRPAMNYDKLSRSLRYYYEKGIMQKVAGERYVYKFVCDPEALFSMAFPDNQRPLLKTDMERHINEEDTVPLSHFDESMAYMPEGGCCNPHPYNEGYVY
# How it was run: as §1
# ERF = target: T6, ERF (Homo sapiens, UniProt P50548 1-548); settings: protein: recombinant; tags: N-terminal GST; dsDNA, one strand shown
# T6 sequence: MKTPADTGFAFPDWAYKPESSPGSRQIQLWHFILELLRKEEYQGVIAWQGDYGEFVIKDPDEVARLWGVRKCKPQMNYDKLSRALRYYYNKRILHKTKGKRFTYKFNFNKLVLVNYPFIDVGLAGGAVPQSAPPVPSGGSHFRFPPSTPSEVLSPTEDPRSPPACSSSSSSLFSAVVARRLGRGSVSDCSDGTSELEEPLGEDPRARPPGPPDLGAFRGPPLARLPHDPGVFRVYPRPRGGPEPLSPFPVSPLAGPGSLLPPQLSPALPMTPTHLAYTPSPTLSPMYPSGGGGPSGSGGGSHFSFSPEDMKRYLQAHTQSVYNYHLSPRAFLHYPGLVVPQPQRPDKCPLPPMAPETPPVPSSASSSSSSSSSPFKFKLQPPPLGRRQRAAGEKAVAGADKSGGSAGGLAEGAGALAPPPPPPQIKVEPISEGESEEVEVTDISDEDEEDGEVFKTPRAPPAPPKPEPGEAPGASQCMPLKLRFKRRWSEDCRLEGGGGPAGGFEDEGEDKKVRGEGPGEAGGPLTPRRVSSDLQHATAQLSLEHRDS
# How it was run: as §1
# ETV3L = target: T7, ETV3L (Homo sapiens, UniProt Q6ZN32 1-361); settings: protein: recombinant; tags: N-terminal GST; dsDNA, one strand shown
# T7 sequence: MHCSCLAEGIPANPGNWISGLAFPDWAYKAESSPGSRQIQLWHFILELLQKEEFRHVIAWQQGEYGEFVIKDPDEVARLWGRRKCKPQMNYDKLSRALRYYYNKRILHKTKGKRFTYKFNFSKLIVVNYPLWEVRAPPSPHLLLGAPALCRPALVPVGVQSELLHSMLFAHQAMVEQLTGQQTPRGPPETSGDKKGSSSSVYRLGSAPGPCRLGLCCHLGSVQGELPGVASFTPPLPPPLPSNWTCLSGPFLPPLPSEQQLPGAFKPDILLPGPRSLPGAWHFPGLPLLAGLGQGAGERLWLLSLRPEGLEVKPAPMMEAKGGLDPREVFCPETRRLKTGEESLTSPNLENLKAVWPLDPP
# How it was run: as §1
# ETS2 = target: T8, ETS2 (Homo sapiens, UniProt P15036 1-469); settings: protein: recombinant; tags: N-terminal GST; dsDNA, one strand shown
# T8 sequence: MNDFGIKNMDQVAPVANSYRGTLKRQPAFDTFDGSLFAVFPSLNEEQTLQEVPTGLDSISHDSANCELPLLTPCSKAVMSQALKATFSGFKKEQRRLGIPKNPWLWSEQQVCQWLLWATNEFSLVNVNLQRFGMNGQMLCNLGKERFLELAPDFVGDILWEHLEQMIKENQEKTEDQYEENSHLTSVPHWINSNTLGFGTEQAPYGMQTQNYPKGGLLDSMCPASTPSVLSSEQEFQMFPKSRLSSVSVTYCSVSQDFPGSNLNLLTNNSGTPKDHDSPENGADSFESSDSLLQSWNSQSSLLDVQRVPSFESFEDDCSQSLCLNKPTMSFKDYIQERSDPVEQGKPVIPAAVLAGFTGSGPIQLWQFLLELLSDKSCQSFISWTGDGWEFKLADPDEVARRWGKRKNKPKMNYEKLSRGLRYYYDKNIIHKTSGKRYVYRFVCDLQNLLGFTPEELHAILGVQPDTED
# How it was run: as §1
# SPDEF = target: T9, SPDEF (Homo sapiens, UniProt O95238 1-335); settings: protein: recombinant; tags: N-terminal GST; dsDNA, one strand shown
# T9 sequence: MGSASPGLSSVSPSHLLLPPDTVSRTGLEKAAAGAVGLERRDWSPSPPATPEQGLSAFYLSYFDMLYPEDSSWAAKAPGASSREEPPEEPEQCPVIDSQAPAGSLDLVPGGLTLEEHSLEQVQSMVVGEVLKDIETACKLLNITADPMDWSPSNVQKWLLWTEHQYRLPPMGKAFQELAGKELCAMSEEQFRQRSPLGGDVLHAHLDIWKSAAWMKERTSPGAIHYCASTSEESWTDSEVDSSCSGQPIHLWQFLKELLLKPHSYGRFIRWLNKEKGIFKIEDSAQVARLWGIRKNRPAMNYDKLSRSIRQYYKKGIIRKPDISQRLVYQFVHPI
# How it was run: as §1
# ETV7 = target: T10, ETV7 (Homo sapiens, UniProt Q9Y603 1-341); settings: protein: recombinant; tags: N-terminal GST; dsDNA, one strand shown
# T10 sequence: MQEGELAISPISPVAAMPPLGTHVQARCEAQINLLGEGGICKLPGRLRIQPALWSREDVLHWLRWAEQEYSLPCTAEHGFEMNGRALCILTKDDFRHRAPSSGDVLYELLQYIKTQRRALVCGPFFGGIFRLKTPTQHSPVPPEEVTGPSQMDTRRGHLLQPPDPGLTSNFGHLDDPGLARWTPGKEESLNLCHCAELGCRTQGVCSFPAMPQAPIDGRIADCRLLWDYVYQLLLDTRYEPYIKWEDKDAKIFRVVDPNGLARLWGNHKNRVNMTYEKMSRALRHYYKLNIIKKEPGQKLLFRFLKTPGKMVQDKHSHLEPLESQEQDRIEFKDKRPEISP
# How it was run: as §1
# ELF5 = target: T11, ELF5 (Homo sapiens, UniProt Q9UKW6-2 1-255); settings: protein: recombinant; tags: N-terminal GST; dsDNA, one strand shown
# T11 sequence: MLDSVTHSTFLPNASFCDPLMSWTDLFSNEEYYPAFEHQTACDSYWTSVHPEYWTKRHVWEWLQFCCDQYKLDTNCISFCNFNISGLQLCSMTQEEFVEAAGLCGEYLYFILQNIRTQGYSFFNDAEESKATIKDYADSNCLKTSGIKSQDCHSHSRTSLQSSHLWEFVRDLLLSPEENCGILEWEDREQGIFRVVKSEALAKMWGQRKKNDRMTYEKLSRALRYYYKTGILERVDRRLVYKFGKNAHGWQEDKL
# How it was run: as §1
# ETV3 = target: T12, ETV3 (Homo sapiens, UniProt P41162-2 1-143); settings: protein: recombinant; tags: N-terminal GST; dsDNA, one strand shown
# T12 sequence: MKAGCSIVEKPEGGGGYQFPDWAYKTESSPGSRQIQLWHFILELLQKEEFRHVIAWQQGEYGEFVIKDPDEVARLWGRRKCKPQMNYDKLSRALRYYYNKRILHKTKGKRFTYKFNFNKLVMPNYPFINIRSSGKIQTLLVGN
# How it was run: as §1
# ETV6 = ETV6 (Homo sapiens, UniProt P41212 1-452); settings: protein: recombinant; tags: N-terminal GST; dsDNA, one strand shown
# Sequence of ETV6 (P41212 whole entry): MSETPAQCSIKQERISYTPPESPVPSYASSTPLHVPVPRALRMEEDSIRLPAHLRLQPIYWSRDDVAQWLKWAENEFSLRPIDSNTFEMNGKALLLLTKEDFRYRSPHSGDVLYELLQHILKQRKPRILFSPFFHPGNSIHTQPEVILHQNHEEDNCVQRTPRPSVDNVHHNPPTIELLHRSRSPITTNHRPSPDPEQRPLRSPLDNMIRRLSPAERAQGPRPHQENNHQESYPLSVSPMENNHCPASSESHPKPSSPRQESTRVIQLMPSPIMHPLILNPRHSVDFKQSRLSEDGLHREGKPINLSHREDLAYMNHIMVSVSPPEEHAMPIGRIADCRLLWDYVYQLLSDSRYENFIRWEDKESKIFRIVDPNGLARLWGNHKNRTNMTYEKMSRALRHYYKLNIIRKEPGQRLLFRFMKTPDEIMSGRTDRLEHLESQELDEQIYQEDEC
# How it was run: as §1
sequence,measurement,setting,value
TTTTCA,binding signal,FEV,"1.17 fold enrichment (6-mer frequency, TF over GST control)"
same,binding signal,ETV5,"1.2 fold enrichment (6-mer frequency, TF over GST control)"
same,binding signal,HSF1,"1.14 fold enrichment (6-mer frequency, TF over GST control)"
same,binding signal,SPIC,"1.22 fold enrichment (6-mer frequency, TF over GST control)"
same,binding signal,ELF4,"1.27 fold enrichment (6-mer frequency, TF over GST control)"
same,binding signal,ELK4,"1.2 fold enrichment (6-mer frequency, TF over GST control)"
same,binding signal,ETV2,"1.24 fold enrichment (6-mer frequency, TF over GST control)"
same,binding signal,ELF3,"1.31 fold enrichment (6-mer frequency, TF over GST control)"
same,binding signal,CRX,"1.28 fold enrichment (6-mer frequency, TF over GST control)"
same,binding signal,ETV1,"1.22 fold enrichment (6-mer frequency, TF over GST control)"
same,binding signal,ERF,"1.24 fold enrichment (6-mer frequency, TF over GST control)"
same,binding signal,ETV3L,"1.26 fold enrichment (6-mer frequency, TF over GST control)"
same,binding signal,ETS2,"1.14 fold enrichment (6-mer frequency, TF over GST control)"
same,binding signal,SPDEF,"1.18 fold enrichment (6-mer frequency, TF over GST control)"
same,binding signal,ETV7,"1.26 fold enrichment (6-mer frequency, TF over GST control)"
same,binding signal,ELF5,"1.25 fold enrichment (6-mer frequency, TF over GST control)"
same,binding signal,ETV3,"1.31 fold enrichment (6-mer frequency, TF over GST control)"
same,binding signal,ETV6,"1.21 fold enrichment (6-mer frequency, TF over GST control)"
